# Laboratory results taken from PubChem BioAssay AID1159580 (chemical genetic matrix, 2015).
# Screen size: about 5,500 compounds; about 2,000 (36%) were called active. Inconclusive results (about 18%) are left out. The list shows a part of the results. Unmarked numbers belong to inactive results. Rule as the data show it: active = normalized growth mostly below about 0.91 (no sharp cut-off); inconclusive = no clear call, values can overlap the other calls; inactive = mostly above about 0.92.
# Test: chemical genetic growth profiling, strain panel (AID 1159580);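 also: tested at 20 µM; growth read once vehicle control cultures reached saturation at 30 °C; 1 = growth at the plate median or of vehicle wells; lower values mean less growth of the strain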
# Conditions: growth OD
# [1] = S. cerevisiae deletion strains, locus YHR030C, strain SLT2, hits give low values
smiles,measurement,setting,value
CN(C)C=Nc1nc2c(s1)CCc1ccccc1-2,normalized growth,"S. cerevisiae deletion strains, locus YAL013W, strain DEP1, hits give low values",0.953
same,normalized growth,"S. cerevisiae deletion strains, locus YBR229C, strain ROT2, hits give low values",0.975
same,normalized growth,"S. cerevisiae deletion strains, locus YDL101C, strain DUN1, hits give low values",0.964
same,normalized growth,"S. cerevisiae deletion strains, locus YDR150W, strain NUM1, hits give low values",0.934
same,normalized growth,"S. cerevisiae deletion strains, locus YEL061C, strain CIN8, hits give low values",0.878 (active)
same,normalized growth,"S. cerevisiae deletion strains, locus YGR078C, strain PAC10, hits give low values",0.989
same,normalized growth,[1],0.477 (active)
same,normalized growth,"S. cerevisiae deletion strains, locus YHR087W, strain rtc3, hits give low values",1.01
same,normalized growth,"S. cerevisiae deletion strains, locus YJL187C, strain SWE1, hits give low values",0.972
same,normalized growth,"S. cerevisiae deletion strains, locus YJR043C, strain POL32, hits give low values",0.994
same,normalized growth,"S. cerevisiae deletion strains, locus YJR075W, strain HOC1, hits give low values",0.957
same,normalized growth,"S. cerevisiae deletion strains, locus YLR039C, strain RIC1, hits give low values",0.794
same,normalized growth,"S. cerevisiae deletion strains, locus YLR058C, strain SHM2 (second series), hits give low values",0.989
same,normalized growth,"S. cerevisiae deletion strains, locus YLR085C, strain ARP6, hits give low values",0.622 (active)
same,normalized growth,"S. cerevisiae deletion strains, locus YLR262C, strain YPT6, hits give low values",0.811 (active)
same,normalized growth,"S. cerevisiae deletion strains, locus YML094W, strain GIM5, hits give low values",0.798 (active)
same,normalized growth,"S. cerevisiae deletion strains, locus YMR219W, strain ESC1, hits give low values",0.991
same,normalized growth,"S. cerevisiae deletion strains, locus YMR263W, strain SAP30, hits give low values",0.977
same,normalized growth,"S. cerevisiae deletion strains, locus YNL153C, strain GIM3, hits give low values",0.968
same,normalized growth,"S. cerevisiae deletion strains, locus YNL298W, strain CLA4 (second series), hits give low values",0.825 (active)
same,normalized growth,"S. cerevisiae deletion strains, locus YNL322C, strain KRE1, hits give low values",0.994
same,normalized growth,"S. cerevisiae deletion strains, locus YNR030W, strain Alg12, hits give low values",0.899
same,normalized growth,"S. cerevisiae deletion strains, locus YPL055C, strain LGE1, hits give low values",0.799 (active)
same,normalized growth,"S. cerevisiae deletion strains, locus YPL241C, strain CIN2, hits give low values",0.819 (active)
same,normalized growth,"S. cerevisiae deletion strains, locus YPR135W, strain CTF4, hits give low values",0.635 (active)
same,normalized growth,"S. cerevisiae strains, strain wild type, hits give low values",0.997
NCC1CCCCC1CC(=O)O (stereo not given),normalized growth,"S. cerevisiae deletion strains, locus YAL021C, strain ccr4, hits give low values",1.01
same,normalized growth,"S. cerevisiae deletion strains, locus YAL026C, strain drs2, hits give low values",1.02
same,normalized growth,"S. cerevisiae deletion strains, locus YAL030W, strain snc1, hits give low values",1.03
same,normalized growth,"S. cerevisiae deletion strains, locus YBL061C, strain skt5, hits give low values",1.04
same,normalized growth,"S. cerevisiae deletion strains, locus YBR009C, strain hhf1, hits give low values",0.988
same,normalized growth,"S. cerevisiae deletion strains, locus YBR023C, strain chs3, hits give low values",1.02
same,normalized growth,"S. cerevisiae deletion strains, locus YBR171W, strain sec66, hits give low values",1.03
same,normalized growth,"S. cerevisiae deletion strains, locus YBR231C, strain swc5, hits give low values",1.01
same,normalized growth,"S. cerevisiae deletion strains, locus YBR279W, strain paf1, hits give low values",1.03
same,normalized growth,"S. cerevisiae deletion strains, locus YCL011C, strain gbp2, hits give low values",1.02
same,normalized growth,"S. cerevisiae deletion strains, locus YCL016C, strain dcc1, hits give low values",1
same,normalized growth,"S. cerevisiae deletion strains, locus YCL061C, strain MRC1, hits give low values",1.04
same,normalized growth,"S. cerevisiae deletion strains, locus YCL069W, strain vba3, hits give low values",1.02
same,normalized growth,"S. cerevisiae deletion strains, locus YCR088W, strain abp1, hits give low values",1.04
same,normalized growth,"S. cerevisiae deletion strains, locus YDL005C, strain med2, hits give low values",1.02
same,normalized growth,"S. cerevisiae deletion strains, locus YDL040C, strain nat1, hits give low values",1.02
same,normalized growth,"S. cerevisiae deletion strains, locus YDR001C, strain nth1, hits give low values",1.02
same,normalized growth,"S. cerevisiae deletion strains, locus YDR069C, strain doa4, hits give low values",1.05
same,normalized growth,"S. cerevisiae deletion strains, locus YDR137W, strain rgp1, hits give low values",1.03
same,normalized growth,"S. cerevisiae deletion strains, locus YDR159W, strain sac3, hits give low values",0.98
same,normalized growth,"S. cerevisiae deletion strains, locus YDR195W, strain ref2",0.989
same,normalized growth,"S. cerevisiae deletion strains, locus YDR297W, strain sur2, hits give low values",1.05
same,normalized growth,"S. cerevisiae deletion strains, locus YDR334W, strain swr1, hits give low values",1.02
same,normalized growth,"S. cerevisiae deletion strains, locus YDR335W, strain msn5, hits give low values",1.03
same,normalized growth,"S. cerevisiae deletion strains, locus YDR392W, strain spt3, hits give low values",0.95
same,normalized growth,"S. cerevisiae deletion strains, locus YEL003W, strain gim4, hits give low values",1.03
same,normalized growth,"S. cerevisiae deletion strains, locus YEL037C, strain rad23, hits give low values",1.02
same,normalized growth,"S. cerevisiae deletion strains, locus YEL061C, strain CIN8 (second series), hits give low values",1.02
same,normalized growth,"S. cerevisiae deletion strains, locus YER015W, strain faa2, hits give low values",1.03
same,normalized growth,"S. cerevisiae deletion strains, locus YER016W, strain bim1, hits give low values",1
same,normalized growth,"S. cerevisiae deletion strains, locus YER111C, strain swi4, hits give low values",1.01
same,normalized growth,"S. cerevisiae deletion strains, locus YER155C, strain BEM2 (second series), hits give low values",1.07
same,normalized growth,"S. cerevisiae deletion strains, locus YFR010W, strain ubp6, hits give low values",1.02
same,normalized growth,"S. cerevisiae deletion strains, locus YGL167C, strain pmr1, hits give low values",1.03
same,normalized growth,"S. cerevisiae deletion strains, locus YGL173C, strain kem1, hits give low values",1.04
same,normalized growth,"S. cerevisiae deletion strains, locus YGL227W, strain vid30, hits give low values",1.03
same,normalized growth,"S. cerevisiae deletion strains, locus YGL240W, strain doc1, hits give low values",1.04
same,normalized growth,"S. cerevisiae deletion strains, locus YGL253W, strain hxk2, hits give low values",1.03
same,normalized growth,"S. cerevisiae deletion strains, locus YHR013C, strain ard1, hits give low values",1.02
same,normalized growth,"S. cerevisiae deletion strains, locus YHR027C, strain rpn1, hits give low values",1.01
same,normalized growth,[1],0.999
same,normalized growth,"S. cerevisiae deletion strains, locus YHR079C, strain IRE1, hits give low values",0.997
same,normalized growth,"S. cerevisiae deletion strains, locus YHR142W, strain chs7, hits give low values",1.03
same,normalized growth,"S. cerevisiae deletion strains, locus YJL092W, strain hpr5, hits give low values",1.03
same,normalized growth,"S. cerevisiae deletion strains, locus YJL095W, strain BCK1 (second series), hits give low values",1.02
same,normalized growth,"S. cerevisiae deletion strains, locus YJL095W, strain BCK1, hits give low values",0.988
same,normalized growth,"S. cerevisiae deletion strains, locus YJL115W, strain asf1, hits give low values",1.03
same,normalized growth,"S. cerevisiae deletion strains, locus YJL129C, strain trk1, hits give low values",1.04
same,normalized growth,"S. cerevisiae deletion strains, locus YJL154C, strain vps35, hits give low values",1.01
same,normalized growth,"S. cerevisiae deletion strains, locus YJL164C, strain tpk1, hits give low values",1.01
same,normalized growth,"S. cerevisiae deletion strains, locus YJL166W, strain qcr8, hits give low values",1.05
same,normalized growth,"S. cerevisiae deletion strains, locus YJR066W, strain TOR1, hits give low values",0.941
same,normalized growth,"S. cerevisiae deletion strains, locus YKL160W, strain elf1, hits give low values",1.04
same,normalized growth,"S. cerevisiae deletion strains, locus YKR026C, strain gcn3, hits give low values",1.02
same,normalized growth,"S. cerevisiae deletion strains, locus YKR091W, strain srl3, hits give low values",1.02
same,normalized growth,"S. cerevisiae deletion strains, locus YLL001W, strain dnm1, hits give low values",1.04
same,normalized growth,"S. cerevisiae deletion strains, locus YLL026W, hits give low values",1.01
same,normalized growth,"S. cerevisiae deletion strains, locus YLL041C, strain sdh2, hits give low values",1.02
same,normalized growth,"S. cerevisiae deletion strains, locus YLR027C, strain aat2, hits give low values",1.04
same,normalized growth,"S. cerevisiae deletion strains, locus YLR113W, strain HOG1, hits give low values",0.959
same,normalized growth,"S. cerevisiae deletion strains, locus YLR221C, strain rsa3, hits give low values",1
same,normalized growth,"S. cerevisiae deletion strains, locus YLR258W, strain gsy2, hits give low values",1.02
same,normalized growth,"S. cerevisiae deletion strains, locus YLR262C, strain YPT6 (second series), hits give low values",1.04
same,normalized growth,"S. cerevisiae deletion strains, locus YLR320W, strain mms22, hits give low values",1
same,normalized growth,"S. cerevisiae deletion strains, locus YLR342W, strain FKS1, hits give low values",1.04
same,normalized growth,"S. cerevisiae deletion strains, locus YLR357W, strain rsc2, hits give low values",1.04
same,normalized growth,"S. cerevisiae deletion strains, locus YLR370C, strain arc18, hits give low values",1.03
same,normalized growth,"S. cerevisiae deletion strains, locus YLR384C, strain iki3, hits give low values",1.02
same,normalized growth,"S. cerevisiae deletion strains, locus YML120C, strain ndi1, hits give low values",1.03
same,normalized growth,"S. cerevisiae deletion strains, locus YMR058W, strain fet3, hits give low values",1.04
same,normalized growth,"S. cerevisiae deletion strains, locus YMR125W, strain sto1, hits give low values",0.985
same,normalized growth,"S. cerevisiae deletion strains, locus YMR129W, hits give low values",1.02
same,normalized growth,"S. cerevisiae deletion strains, locus YMR205C, strain PFK2, hits give low values",1.04
same,normalized growth,"S. cerevisiae deletion strains, locus YMR231W, strain pep5, hits give low values",1.02
same,normalized growth,"S. cerevisiae deletion strains, locus YNL071W, strain lat1, hits give low values",1.01
same,normalized growth,"S. cerevisiae deletion strains, locus YNL183C, strain NPR1, hits give low values",0.912
same,normalized growth,"S. cerevisiae deletion strains, locus YNL209W, strain ssb2, hits give low values",1.03
same,normalized growth,"S. cerevisiae deletion strains, locus YNL248C, strain rpa49, hits give low values",1.01
same,normalized growth,"S. cerevisiae deletion strains, locus YNL322C, strain KRE1 (second series), hits give low values",1.02
same,normalized growth,"S. cerevisiae deletion strains, locus YNR049C, strain mso1, hits give low values",1.02
same,normalized growth,"S. cerevisiae deletion strains, locus YOR001W, strain rrp6, hits give low values",1.04
same,normalized growth,"S. cerevisiae deletion strains, locus YOR070C, strain gyp1, hits give low values",1.02
same,normalized growth,"S. cerevisiae deletion strains, locus YOR080W, strain dia2, hits give low values",1.04
same,normalized growth,"S. cerevisiae deletion strains, locus YOR083W, strain WHI5, hits give low values",1.01
same,normalized growth,"S. cerevisiae deletion strains, locus YOR106W, strain vam3, hits give low values",1.06
same,normalized growth,"S. cerevisiae deletion strains, locus YOR231W, strain MKK1, hits give low values",0.992
same,normalized growth,"S. cerevisiae deletion strains, locus YOR265W, strain rbl2, hits give low values",1.03
same,normalized growth,"S. cerevisiae deletion strains, locus YOR270C, strain vph1, hits give low values",1.04
same,normalized growth,"S. cerevisiae deletion strains, locus YOR290C, strain snf2, hits give low values",1
same,normalized growth,"S. cerevisiae deletion strains, locus YPL051W, strain arl3, hits give low values",1.03
same,normalized growth,"S. cerevisiae deletion strains, locus YPL078C, strain atp4, hits give low values",1.05
same,normalized growth,"S. cerevisiae deletion strains, locus YPL106C, strain sse1, hits give low values",1
same,normalized growth,"S. cerevisiae deletion strains, locus YPL240C, strain hsp82, hits give low values",1.02
same,normalized growth,"S. cerevisiae deletion strains, locus YPL256C, strain CLN2, hits give low values",0.961
